In the library only some 3.3% were active in any assay of this set; here they are far more common.
Rpn11 block – Rpn11 (human) deubiquitinase inhibition; O00487; human 26S proteasome, Ub4-pepOG fluorescence polarization; 20S core pre-blocked with epoxomicin; inhibition, % at 20 µM; 360,000 compounds, 0.59% hits; AID 588493;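 active means inhibition at 20 µM, scaled to each plate's controls, above about 33%, limit read from the data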
Target sequence (O00487 whole entry, looked up): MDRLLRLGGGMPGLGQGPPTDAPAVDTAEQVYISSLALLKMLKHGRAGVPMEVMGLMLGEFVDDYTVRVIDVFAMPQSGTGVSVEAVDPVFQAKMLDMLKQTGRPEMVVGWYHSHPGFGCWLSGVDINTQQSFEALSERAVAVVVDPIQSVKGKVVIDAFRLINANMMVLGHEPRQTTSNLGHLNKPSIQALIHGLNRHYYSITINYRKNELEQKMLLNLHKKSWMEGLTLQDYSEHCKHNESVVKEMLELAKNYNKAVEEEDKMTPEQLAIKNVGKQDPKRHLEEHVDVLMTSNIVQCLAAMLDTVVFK
NRP1-CendR mod – modulators of CendR peptide binding to human neuropilin-1. inhibition, % at 25 µM. AID 602438. FAM-RPARPAR peptide binding to NRP-1, fluorescence polarization. 360,000 compounds, 0.85% hits. O14786;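 active means inhibition or corrected inhibition above about 18%, plus a signal ratio from 0.5 to 1.5, limit read from the data, passing the limit was not always enough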
TPT1 inhibitor – C. albicans TPT1 enzyme inhibition. 300,000 compounds, 0.81% hits. inhibition, % at 5 µM. recombinant caTPT1, FP RNA substrate dephosphorylation. AID 1962;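 active means inhibition above the mean of all tested compounds plus 3 SD, set per screening campaign, cut at about 24% in these data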;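 further: plate controls were DMSO alone for no effect and ferristatin control at 100 nM for full effect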
CTSL1 counter – counter-screen for PFM18AAP inhibitors: inhibitors of F. hepatica cathepsin L1; inhibition, % at 5.96 µM; recombinant F. hepatica cathepsin L1, Z-Leu-Arg-MCA fluorescence; AID 1906; 300,000 compounds, 0.49% hits;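 active means inhibition above the mean of all tested compounds plus 3 SD, set per screening campaign, cut at about 17% in these data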;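 further: 0% = plate median of test compound wells and 100% = 1 µM Z-Phe-Ala-diazomethylketone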
PHOSPHO1 block – blocks human PHOSPHO1 phosphatase activity | recombinant PHOSPHO1, absorbance phosphatase assay | inhibition, % at 13.3 µM | 290,000 compounds, 1.1% hits; in the data active means inhibition above about 60%
HNF4A DNA FP – change in binding of human HNF4 alpha to DNA; P41235; HNF4a-FITC DNA binding, fluorescence polarization, 1 h; activity change, % at 10 µM; 360,000 compounds, 0.3% hits; AID 1224865; in the data active means activity change above about 30%, passing the limit was not always enough
TPT1 inh confirm – TPT1 (C. albicans) inhibition, confirmation | shares compounds with TPT1 inhibitor | recombinant caTPT1, fluorescence polarization, RNase T1 coupled | inhibition, % at 5 µM | 2,400 compounds, 74% hits | AID 2149;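 active means inhibition above the primary screen limit, the mean inhibition of all tested compounds plus 3 SD, cut at about 25% in these data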
RNase T1 inh – RNase T1 inhibition in TPT1 counter-screen; shares compounds with TPT1 inhibitor; RNase T1 cleavage, fluorescence polarization, 1536-well; inhibition, % at 5 µM; 2,400 compounds, 83% hits;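 active means inhibition above the solvent-only control well mean plus 3 SD, limit set per screening run, cut at about 23% in these data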;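 further: plate controls were DMSO wells with enzyme for no effect and wells without RNase T1 for full effect; inhibitors block cleavage so intact labeled substrate keeps polarization high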
Target sequence (P00651 whole entry, looked up): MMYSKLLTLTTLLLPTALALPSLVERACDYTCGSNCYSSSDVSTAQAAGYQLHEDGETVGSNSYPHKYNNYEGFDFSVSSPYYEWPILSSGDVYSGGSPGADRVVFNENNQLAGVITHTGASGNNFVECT
* marks the source's active call; other numbers are inactive results; . = no result given.

SMILES	Rpn11 block	NRP1-CendR mod	TPT1 inhibitor	CTSL1 counter	PHOSPHO1 block	HNF4A DNA FP	TPT1 inh confirm	RNase T1 inh
Oc1[nH]c(=S)sc1/C=C1\C(c2ccccc2)=Nc2ccccc21	.	-128.1	138.4*	2.9	-30.7	95.3*	129.9*	136.0*
N#Cc1cc(C(=O)c2cc(F)ccc2O)cn(-c2nccs2)c1=O	.	135.0	55.0*	-2.4	-5.1	36.3	56.7*	66.8*
CCNc1ccc(Br)cc(C(=O)/C=C/c2c(Cl)cccc2Cl)c1=O	54.0*	-232.8	70.3*	-1.0	-17.6	2.5	75.3*	84.2*
CC(C)N(CC(N)=O)C(=O)c1sc2cc(F)ccc2c1Cl	-0.6	-7.2	-1.9	2.1	16.8	-1.6	.	.
COC(=O)COc1ccc2cc(-c3ccccc3)c(=O)oc2c1	-2.0	10.8	-4.2	-1.6	52.6	0.6	.	.
CC1CC(C)CN(C(=O)c2ccc(CNc3c(N4CCCC4)c(=O)c3=O)cc2)C1 (centres undefined)	-5.8	7.7	0.2	-3.6	12.9	-0.2	.	.
CCOC(=O)c1sc2cc([N+](=O)[O-])cc(SCC(=O)OC)c2c1N	35.6	-47.8	29.2*	0.5	99.2*	14.1	34.7*	49.2*
O=C(NCc1ccccn1)c1cccc(NS(=O)(=O)c2ccccc2)c1	-2.0	4.6	0.8	5.5	.	3.2	.	.
Cc1cc(Cl)ccc1OC(C)C(=O)NCCc1ccc2c(c1)OCCO2 (centres undefined)	-5.6	3.7	0.7	-0.3	-2.5	25.8	.	.
COc1ccc(NC(=O)Nc2c(C)noc2-c2ccccc2)cc1	0.4	5.1	41.7*	1.0	24.6	-1.1	5.5	11.2
O=c1/c(=C\c2cc([N+](=O)[O-])cc([N+](=O)[O-])c2O)sc2nc3ccccc3n12	.	9.0	91.2*	4.1	66.8*	40.2*	90.9*	93.3*
CC[n+]1c(/C=C/C=C/N(C(C)=O)c2ccccc2)sc2ccccc21	.	126.9	64.3*	5.0	54.0	-42.4	68.2*	73.9*
Cc1ccc(SCc2c(C(=O)N/N=C/c3cccs3)nnn2-c2nonc2N)cc1	0.7	-10.2	.	.	.	-1.7	.	.
Cc1ccc(S(=O)(=O)c2ncccc2[N+](=O)[O-])cc1	11.8	-1.9	-3.9	-1.1	-7.4	-2.2	.	.
Cc1ccsc1/C=N/NC(=O)c1ccc(-n2cccc2)cc1	-7.6	-2.9	-3.6	3.1	-7.1	-3.6	.	.
CCC(C)N1C(=O)/C(=C/c2c(NCCCOC(C)C)nc3c(C)cccn3c2=O)SC1=S (centres undefined)	7.0	136.6	150.8*	2.5	42.0	1.8	164.8*	156.2*
CCCCC1CC(/C(C)=N/NC(N)=O)OC1=O (centres undefined)	-2.9	5.0	-1.1	-1.5	-14.2	0.9	.	.
NS(=O)(=O)c1ccc(-c2ccc(/C=C3\SC(=S)N(C4CCS(=O)(=O)C4)C3=O)o2)cc1 (centres undefined)	.	-206.2	109.2*	-3.1	3.3	129.7	153.6*	142.4*
COc1ccc(S(=O)(=O)N2CCCC(C(=O)NCc3ccc(F)cc3)C2)cc1 (centres undefined)	-9.4	18.3	-1.5	-0.5	15.0	1.3	.	.
CC(=O)c1ccc(NC(=O)CCc2nc3sc4c(c3c(=O)[nH]2)CCCC4)cc1	32.6	-33.2	9.5	9.4	.	11.5	.	.
NNc1nc2c(-c3ccc(F)cc3)nnn2c2ccccc12	.	111.7	29.2*	6.7	-4.9	25.4	80.7*	91.5*
NC(=O)c1ccc(NC(=O)CNC(=O)c2sc3ccccc3c2Cl)cc1	2.1	-35.8	.	.	.	2.3	.	.
CCCCCCc1cc2cc(C(=O)NC)c(=N)oc2cc1O	-161.0	124.5	8.7	6.0	19.4	-83.3	.	.
CN(C(=O)c1cccc(NC(=O)Cc2cccc(NC(=O)C3CCCN(C(=O)C4CCCC4)C3)c2)c1)C1CC1 (centres undefined)	-5.1	5.1	.	.	.	0.3	.	.
Cc1ccc(N=C2NC(=O)/C(=C/c3cn(C)c4ccccc34)S2)cc1C	.	-57.2	116.8*	1.5	1.5	65.3*	121.1*	125.0*
SMILES	Rpn11 block	NRP1-CendR mod	TPT1 inhibitor	CTSL1 counter	PHOSPHO1 block	HNF4A DNA FP	TPT1 inh confirm	RNase T1 inh
O=C(COc1ccc(-n2cnnn2)cc1)Nc1cc(Cl)cc(Cl)c1	-7.0	4.1	.	.	.	-1.9	.	.
CCOC(=O)C1=C(CC)OC(N)=C(C#N)C1c1cccs1 (centres undefined)	0.2	9.8	-17.4	-6.0	26.1	2.9	.	.
Nc1cc(=O)n(Cc2ccccc2)c(=O)n1-c1ccc(F)cc1	-4.1	-3.9	0.9	0.6	19.1	7.1	.	.
Nc1nonc1C(=O)N/N=C/c1cc(Br)ccc1O	.	.	32.5*	4.3	-3.9	.	29.9*	38.4*
COC(=O)c1sc2nc(CSc3nc4ccc(C)cc4[nH]3)[nH]c(=O)c2c1C	.	-96.3	38.2*	3.1	42.3	24.8	33.4*	44.6*
O=S(=O)(c1ccccc1S(=O)(=O)N1CCCCC1)N1CCCCC1	3.1	15.1	0.3	-10.2	26.1	0.9	.	.
Cc1c(C#N)c(O)[nH]c(=O)c1N=Nc1ccc(S(N)(=O)=O)cc1	6.7	3.8	24.5*	1.3	-3.5	7.4	13.7	26.3*
CCCCCCc1cc2cc(C(N)=O)c(=N)oc2cc1O	.	.	66.7*	1.7	11.3	.	7.6	22.3*
Cc1cccc(C)c1NC(=O)C1(C)CCC(=O)N1CCCn1ccnc1 (centres undefined)	-13.3	11.8	.	.	.	6.3	.	.
CN1CCc2c(sc3nc(SCC(=O)NCc4ccco4)n(-c4ccccc4)c(=O)c23)C1	.	-94.7	29.6*	4.1	23.5	31.6	38.1*	51.3*
CCOc1cccc(OCCOCCNC(C)(C)C)c1	0.5	10.4	37.8*	-1.1	-9.3	3.8	7.6	9.7
CCN1C(=O)/C(=C/C=C2\N(CC)c3cc(S(=O)(=O)N(C)C)ccc3N2c2ccccc2)SC1=S	.	54.2	135.7*	2.9	19.7	133.2	94.1*	93.7*
CCN1C[C@@H]2[C@@H]3C(=O)N(C)C(=O)[C@@H]3[C@](CC)(C1=O)N2C(=O)c1ccc(Cl)cc1	-2.0	10.3	.	.	.	-1.8	.	.
O=C(COc1coc(CN2CCCc3ccccc32)cc1=O)Nc1ccc([N+](=O)[O-])cc1	-3.5	-13.2	32.1*	5.7	.	0.4	10.3	16.9
N#C/C(=C\c1ccc(N2CCOCC2)o1)c1ccccc1	.	-231.1	67.4*	15.2	-4.6	77.9*	138.1*	137.3*
NNc1nc2c(-c3ccc(Cl)cc3)nnn2c2ccccc12	.	36.9	39.2*	-1.8	7.3	39.2*	23.2	28.6*
Cc1ccccc1N1CCN(C2CCCN(C(=O)c3snnc3C)C2)CC1 (centres undefined)	-5.7	-36.3	-1.9	0.0	22.2	-0.2	.	.
